# Measured values as given in the supplement of paper PMC4466140.
# Legend:
# Assay in all cases: SPOT peptide array binding signal intensity (averaged, normalized) (arbitrary units (background-subtracted, floor 0; scale differs between SH3 domains)); higher = stronger binding of the SH3 domain to the peptide
# AgAbp1 = molecular target: AgAbp1
# Outline: (§1)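 GST-fused SH3 domains, from four yeast species, were produced in E. coli BL21(DE3) and captured on glutathione Sepharose. Membranes of cellulose carrying synthetic 15-mer peptides, in which cysteines had been replaced by serines, were exposed to each domain at 10 μg/ml overnight at 4°C in TBS-based blocking buffer. After anti-GST antibody, an HRP anti-mouse secondary and luminol, spots were imaged and quantified using Genespotter. Binding signal is normalized and background-subtracted spot intensity, averaged over replicates, in arbitrary units that differ between domains.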
# AgBbc1 = molecular target: AgBbc1
# Outline: as §1
# AgBem1-D1 = molecular target: AgBem1-D1
# Outline: as §1
# AgBzz1-D1 = molecular target: AgBzz1-D1
# Outline: as §1
# AgBzz1-D2 = molecular target: AgBzz1-D2
# Outline: as §1
# AgCyk3 = molecular target: AgCyk3
# Outline: as §1
# AgFus1 = molecular target: AgFus1
# Outline: as §1
# AgHof1 = molecular target: AgHof1
# Outline: as §1
# AgHse1 = molecular target: AgHse1
# Outline: as §1
# AgLsb1 = molecular target: AgLsb1
# Outline: as §1
# AgLsb4 = molecular target: AgLsb4
# Outline: as §1
# AgMyo5 = molecular target: AgMyo5
# Outline: as §1
# AgNbp2 = molecular target: AgNbp2
# Outline: as §1
# AgRvs167 = molecular target: AgRvs167
# Outline: as §1
# AgSho1 = molecular target: AgSho1
# Outline: as §1
# AgSla1-D1-D2 = molecular target: AgSla1-D1-D2
# Outline: as §1
# AgSla1-D3 = molecular target: AgSla1-D3
# Outline: as §1
# CaAbp1-D1 = molecular target: CaAbp1-D1
# Outline: as §1
# CaAbp1-D2 = molecular target: CaAbp1-D2
# Outline: as §1
# CaBbc1 = molecular target: CaBbc1
# Outline: as §1
# CaBem1-D1 = molecular target: CaBem1-D1
# Outline: as §1
# CaBzz1-D1 = molecular target: CaBzz1-D1
# Outline: as §1
# CaBzz1-D2 = molecular target: CaBzz1-D2
# Outline: as §1
# CaCyk3 = molecular target: CaCyk3
# Outline: as §1
# CaFus1 = molecular target: CaFus1
# Outline: as §1
# CaHof1 = molecular target: CaHof1
# Outline: as §1
# CaHse1 = molecular target: CaHse1
# Outline: as §1
# CaLsb1 = molecular target: CaLsb1
# Outline: as §1
# CaLsb4 = molecular target: CaLsb4
# Outline: as §1
# CaMyo5 = molecular target: CaMyo5
# Outline: as §1
# CaNbp2 = molecular target: CaNbp2
# Outline: as §1
# CaRvs167 = molecular target: CaRvs167
# Outline: as §1
# CaRvs167-3 = molecular target: CaRvs167-3
# Outline: as §1
# CaSho1 = molecular target: CaSho1
# Outline: as §1
# CaSla1-D1-D2 = molecular target: CaSla1-D1-D2
# Outline: as §1
# CaSla1-D3 = molecular target: CaSla1-D3
# Outline: as §1
# ScAbp1 = molecular target: ScAbp1
# Outline: as §1
# ScBbc1 = molecular target: ScBbc1
# Outline: as §1
# ScBem1-D1 = molecular target: ScBem1-D1
# Outline: as §1
# ScBzz1-D1 = molecular target: ScBzz1-D1
# Outline: as §1
# ScBzz1-D2 = molecular target: ScBzz1-D2
# Outline: as §1
# ScCyk3 = molecular target: ScCyk3
# Outline: as §1
# ScFus1 = molecular target: ScFus1
# Outline: as §1
# ScHof1 = molecular target: ScHof1
# Outline: as §1
# ScHse1 = molecular target: ScHse1
# Outline: as §1
# ScLsb1 = molecular target: ScLsb1
# Outline: as §1
# ScLsb2 = molecular target: ScLsb2
# Outline: as §1
# ScLsb3 = molecular target: ScLsb3
# Outline: as §1
# ScLsb4 = molecular target: ScLsb4
# Outline: as §1
# ScMyo3 = molecular target: ScMyo3
# Outline: as §1
# ScMyo5 = molecular target: ScMyo5
# Outline: as §1
# ScNbp2 = molecular target: ScNbp2
# Outline: as §1
# ScPex13 = molecular target: ScPex13
# Outline: as §1
# ScRvs167 = molecular target: ScRvs167
# Outline: as §1
# ScSho1 = molecular target: ScSho1
# Outline: as §1
# ScSla1-D1-D2 = molecular target: ScSla1-D1-D2
# Outline: as §1
# ScSla1-D3 = molecular target: ScSla1-D3
# Outline: as §1
# SpAbp1-D1 = molecular target: SpAbp1-D1
# Outline: as §1
# SpBbc1 = molecular target: SpBbc1
# Outline: as §1
# SpBzz1-D1 = molecular target: SpBzz1-D1
# Outline: as §1
# SpBzz1-D2 = molecular target: SpBzz1-D2
# Outline: as §1
# SpCyk3 = molecular target: SpCyk3
# Outline: as §1
# SpHof1 = molecular target: SpHof1
# Outline: as §1
# SpHof1-2 = molecular target: SpHof1-2
# Outline: as §1
# SpHof1-3 = molecular target: SpHof1-3
# Outline: as §1
# SpHse1 = molecular target: SpHse1
# Outline: as §1
# SpLsb1 = molecular target: SpLsb1
# Outline: as §1
# SpLsb4 = molecular target: SpLsb4
# Outline: as §1
# SpMyo1 = molecular target: SpMyo1
# Outline: as §1
# SpNbp2 = molecular target: SpNbp2
# Outline: as §1
# SpPex13 = molecular target: SpPex13
# Outline: as §1
# SpRvs167 = molecular target: SpRvs167
# Outline: as §1
# SpSla1-D1-D2 = molecular target: SpSla1-D1-D2
# Outline: as §1
# SpSla1-D3 = molecular target: SpSla1-D3
# Outline: as §1
binder,measurement,setting,value
QPWTDQFEKLEKEVS,SPOT peptide array binding signal intensity,AgAbp1,≤ 0
same,SPOT peptide array binding signal intensity,AgBbc1,≤ 0
same,SPOT peptide array binding signal intensity,AgBem1-D1,15
same,SPOT peptide array binding signal intensity,AgBzz1-D1,≤ 0
same,SPOT peptide array binding signal intensity,AgBzz1-D2,22
same,SPOT peptide array binding signal intensity,AgCyk3,1.5
same,SPOT peptide array binding signal intensity,AgFus1,≤ 0
same,SPOT peptide array binding signal intensity,AgHof1,≤ 0
same,SPOT peptide array binding signal intensity,AgHse1,26
same,SPOT peptide array binding signal intensity,AgLsb1,≤ 0
same,SPOT peptide array binding signal intensity,AgLsb4,≤ 0
same,SPOT peptide array binding signal intensity,AgMyo5,1.5
same,SPOT peptide array binding signal intensity,AgNbp2,≤ 0
same,SPOT peptide array binding signal intensity,AgRvs167,0.167
same,SPOT peptide array binding signal intensity,AgSho1,≤ 0
same,SPOT peptide array binding signal intensity,AgSla1-D1-D2,≤ 0
same,SPOT peptide array binding signal intensity,AgSla1-D3,≤ 0
same,SPOT peptide array binding signal intensity,CaAbp1-D1,≤ 0
same,SPOT peptide array binding signal intensity,CaAbp1-D2,≤ 0
same,SPOT peptide array binding signal intensity,CaBbc1,3.5
same,SPOT peptide array binding signal intensity,CaBem1-D1,≤ 0
same,SPOT peptide array binding signal intensity,CaBzz1-D1,≤ 0
same,SPOT peptide array binding signal intensity,CaBzz1-D2,≤ 0
same,SPOT peptide array binding signal intensity,CaCyk3,≤ 0
same,SPOT peptide array binding signal intensity,CaFus1,≤ 0
same,SPOT peptide array binding signal intensity,CaHof1,0.5
same,SPOT peptide array binding signal intensity,CaHse1,≤ 0
same,SPOT peptide array binding signal intensity,CaLsb1,0.5
same,SPOT peptide array binding signal intensity,CaLsb4,≤ 0
same,SPOT peptide array binding signal intensity,CaMyo5,≤ 0
same,SPOT peptide array binding signal intensity,CaNbp2,23
same,SPOT peptide array binding signal intensity,CaRvs167,1.33
same,SPOT peptide array binding signal intensity,CaRvs167-3,0.5
same,SPOT peptide array binding signal intensity,CaSho1,≤ 0
same,SPOT peptide array binding signal intensity,CaSla1-D1-D2,≤ 0
same,SPOT peptide array binding signal intensity,CaSla1-D3,≤ 0
same,SPOT peptide array binding signal intensity,ScAbp1,1
same,SPOT peptide array binding signal intensity,ScBbc1,4.75
same,SPOT peptide array binding signal intensity,ScBem1-D1,≤ 0
same,SPOT peptide array binding signal intensity,ScBzz1-D1,21
same,SPOT peptide array binding signal intensity,ScBzz1-D2,11
same,SPOT peptide array binding signal intensity,ScCyk3,≤ 0
same,SPOT peptide array binding signal intensity,ScFus1,≤ 0
same,SPOT peptide array binding signal intensity,ScHof1,≤ 0
same,SPOT peptide array binding signal intensity,ScHse1,67
same,SPOT peptide array binding signal intensity,ScLsb1,≤ 0
same,SPOT peptide array binding signal intensity,ScLsb2,≤ 0
same,SPOT peptide array binding signal intensity,ScLsb3,≤ 0
same,SPOT peptide array binding signal intensity,ScLsb4,3
same,SPOT peptide array binding signal intensity,ScMyo3,0.5
same,SPOT peptide array binding signal intensity,ScMyo5,0.75
same,SPOT peptide array binding signal intensity,ScNbp2,≤ 0
same,SPOT peptide array binding signal intensity,ScPex13,181
same,SPOT peptide array binding signal intensity,ScRvs167,1
same,SPOT peptide array binding signal intensity,ScSho1,≤ 0
same,SPOT peptide array binding signal intensity,ScSla1-D1-D2,≤ 0
same,SPOT peptide array binding signal intensity,ScSla1-D3,16.2
same,SPOT peptide array binding signal intensity,SpAbp1-D1,≤ 0
same,SPOT peptide array binding signal intensity,SpBbc1,1.5
same,SPOT peptide array binding signal intensity,SpBzz1-D1,≤ 0
same,SPOT peptide array binding signal intensity,SpBzz1-D2,≤ 0
same,SPOT peptide array binding signal intensity,SpCyk3,≤ 0
same,SPOT peptide array binding signal intensity,SpHof1,≤ 0
same,SPOT peptide array binding signal intensity,SpHof1-2,≤ 0
same,SPOT peptide array binding signal intensity,SpHof1-3,≤ 0
same,SPOT peptide array binding signal intensity,SpHse1,15.5
same,SPOT peptide array binding signal intensity,SpLsb1,≤ 0
same,SPOT peptide array binding signal intensity,SpLsb4,≤ 0
same,SPOT peptide array binding signal intensity,SpMyo1,≤ 0
same,SPOT peptide array binding signal intensity,SpNbp2,≤ 0
same,SPOT peptide array binding signal intensity,SpPex13,≤ 0
same,SPOT peptide array binding signal intensity,SpRvs167,≤ 0
same,SPOT peptide array binding signal intensity,SpSla1-D1-D2,3
same,SPOT peptide array binding signal intensity,SpSla1-D3,≤ 0
FPPKRKPLLRPQRSD,SPOT peptide array binding signal intensity,AgAbp1,766
same,SPOT peptide array binding signal intensity,AgBbc1,332
same,SPOT peptide array binding signal intensity,AgBem1-D1,170
same,SPOT peptide array binding signal intensity,AgBzz1-D1,59
same,SPOT peptide array binding signal intensity,AgBzz1-D2,81
same,SPOT peptide array binding signal intensity,AgCyk3,3.5
same,SPOT peptide array binding signal intensity,AgFus1,303
same,SPOT peptide array binding signal intensity,AgHof1,156
same,SPOT peptide array binding signal intensity,AgHse1,294
same,SPOT peptide array binding signal intensity,AgLsb1,26.5
same,SPOT peptide array binding signal intensity,AgLsb4,33.5
same,SPOT peptide array binding signal intensity,AgMyo5,≤ 0
same,SPOT peptide array binding signal intensity,AgNbp2,590
same,SPOT peptide array binding signal intensity,AgRvs167,9
same,SPOT peptide array binding signal intensity,AgSho1,45
same,SPOT peptide array binding signal intensity,AgSla1-D1-D2,230
same,SPOT peptide array binding signal intensity,AgSla1-D3,5
same,SPOT peptide array binding signal intensity,CaAbp1-D1,1450
same,SPOT peptide array binding signal intensity,CaAbp1-D2,2460
same,SPOT peptide array binding signal intensity,CaBbc1,793
same,SPOT peptide array binding signal intensity,CaBem1-D1,934
same,SPOT peptide array binding signal intensity,CaBzz1-D1,257
same,SPOT peptide array binding signal intensity,CaBzz1-D2,135
same,SPOT peptide array binding signal intensity,CaCyk3,292
same,SPOT peptide array binding signal intensity,CaFus1,589
same,SPOT peptide array binding signal intensity,CaHof1,1.25
same,SPOT peptide array binding signal intensity,CaHse1,57.2
same,SPOT peptide array binding signal intensity,CaLsb1,≤ 0
same,SPOT peptide array binding signal intensity,CaLsb4,1020
same,SPOT peptide array binding signal intensity,CaMyo5,12
